D2 ag-1: activates the human D2 dopamine receptor; HEK293 T-REx D2 cells, calcium flux agonist mode; activation, % at 2 µM; hit rate 0.53% among 340,000; AID 485358;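 active means activation over 3 SD above normal in the single-dose calcium agonist read, cut at about 30% in these data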; further: 0% is about no effect
Target sequence (P14416 whole entry, looked up): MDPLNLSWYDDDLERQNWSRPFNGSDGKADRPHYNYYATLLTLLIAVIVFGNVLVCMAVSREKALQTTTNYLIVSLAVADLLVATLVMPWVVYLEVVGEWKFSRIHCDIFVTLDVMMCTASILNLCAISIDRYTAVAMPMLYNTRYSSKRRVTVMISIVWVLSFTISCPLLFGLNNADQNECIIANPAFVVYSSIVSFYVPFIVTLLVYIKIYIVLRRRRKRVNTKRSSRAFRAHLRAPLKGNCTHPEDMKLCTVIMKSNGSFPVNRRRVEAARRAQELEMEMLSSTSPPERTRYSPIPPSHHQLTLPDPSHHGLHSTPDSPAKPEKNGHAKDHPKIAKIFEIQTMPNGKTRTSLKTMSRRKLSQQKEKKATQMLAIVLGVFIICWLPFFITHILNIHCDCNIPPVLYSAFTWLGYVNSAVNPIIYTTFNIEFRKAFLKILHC
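Tetracycline-induced HEK293 T-REx cells with force-coupled D2 receptor, plated overnight at 30 C, loaded with no-wash calcium dye. After a 10 s baseline, compound was pin-added and calcium flux read kinetically for 180 s; calcium rises flagged agonists.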
D2 PAM-1: positive allosteric modulators of human D2 dopamine receptor; P14416; DiscoveRx D2 beta-arrestin cells, luminescence, 90 min; 100% = 57 uM dopamine signal; potentiation, % (no concentration beside the values); hit rate 0.23% among 360,000; in the data active means potentiation above about 50%; inconclusive means mostly about 30% to 49%
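PathHunter D2 cells, attached overnight at 37 deg C, received compound in DMSO plus dopamine at EC20 (50 nM final) for 90 min at 37 deg C. Beta-arrestin recruitment was read as luminescence after 1 h with detection reagent at ambient temperature.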
D2 antag: antagonists of human D2 dopamine receptor; P14416; HEK293 TREx D2 cells, calcium flux, dopamine EC80; inhibition, % at 10 µM; hit rate 2% among 340,000; AID 485344; in the data active means inhibition above about 30%; inactive means below that, where a call was filed; further: 0% is about no effect
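Inhibition of EC80 dopamine-driven calcium flux, recorded kinetically, defines activity here; cells are a tetracycline-induced HEK293 T-REx line expressing force-coupled D2.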
D2 PAM-2: positively modulates the human D2 dopamine receptor allosterically; P14416; AID 485347; potentiation, % at 10 µM; hit rate 0.34% among 340,000; HEK293 T-REx D2, calcium flux, EC20 dopamine potentiation;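 active means potentiation over 3 SD above the plate norm, cut at about 30% in these data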; further: 0% is about no effect
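Potentiation of an EC20 dopamine calcium response measured kinetically over 180 s, after a preceding 180 s compound-only read flagging agonists. Cells: inducible Hek293 Trex D2 line, 4000/well, cultured overnight at 30 C before dye loading.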
D2 ag-2: human D2 receptor agonism in beta-arrestin assay | P14416 | DiscoveRx PathHunter D2 beta-arrestin, luminescence, 90 min; 100% = 57 uM dopamine signal | activation, % (no concentration beside the values) | hit rate 0.084% among 360,000 | AID 624465; in the data active means activation above about 40%; inconclusive means between about 15% and that limit
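Agonist mode: compounds alone added to overnight-plated D2 PathHunter cells for 90 min at 37 C, with 57 uM final dopamine (EC100) defining full response. Beta-arrestin recruitment detected by chemiluminescent reagent, read after 1 h at ambient temperature.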
D3 arrestin ag: confirmation of human D3 dopamine receptor agonists, beta-arrestin; shares compounds with D2 ag-1; Potency, µM (doses to about 76.9 µM), inactives show at the top dose activation, hits mostly activators; DiscoveRx D3 beta-arrestin cells, luminescence, 90 min; hit rate 4% among 2,300;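 further: potency means the concentration at half of the fitted maximal effect; 100% = dopamine control response; nearly all actives have a fitted effect of over 70% in size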
D2 ag-3: counter-screen for D3 agonists: human D2 dopamine receptor agonism | shares compounds with D2 ag-1 | DiscoveRx PathHunter D2 beta-arrestin, luminescence, 90 min; response scale: percent relative to full dopamine signal | Potency, µM (highest dose often 76.9 µM), for the others: at the highest dose activation, most hits filed as activators | hit rate 5.9% among 2,300 | AID 720507; further: potency means the concentration at half of the fitted maximal effect; % of control where 0% means no effect; nearly all actives have a fitted effect of over 70% in size
Active calls of the source: *; ? = inconclusive; nt = not tested or not shown; ! = not active in a repeat. An excerpt weighted towards active compounds, which were near 2.4% of everything screened. Unless noted, the call rests on the fitted dose curve; in most records, active means well fitted activation curve with a large enough effect; inconclusive means small, poorly fitted or top-dose-only effect; inactive means flat fitted curve, though single readings scatter.

SMILES	D2 ag-1	D2 PAM-1	D2 antag	D2 PAM-2	D2 ag-2	D3 arrestin ag	D2 ag-3
Cn1c2c(c(=O)n(C)c1=O)C(C(F)(F)F)(C(F)(F)F)N=C(c1ccc(Cl)cc1)N2	5.4	?	1.2	17.8	4.4	?	0.6%
O=C(Nc1ccnn1C1CCN(CCCc2ccccc2)CC1)c1ccccc1Cl	79.5*	13.2	87.7*	-35.2	?	10.2%	?
Cc1ccc(CN2CCN(c3cccc4[nH]ccc34)CC2)cc1	72.6*	-24.9	72.3*	-21.4	?	-5.1%	?
CCC(NC(C)C)C(O)c1ccc(O)c2[nH]c(=O)ccc12 (configuration not stated)	26.6	-5.0	-10.7	-0.2	3.6	?	20.9%
O=C(NCCCN1CCN(c2ccccc2F)CC1)C1CCCN(S(=O)(=O)c2cnc[nH]2)C1 (configuration not stated)	67.9*	12.4	64.7*	-18.9	-1.9	?	14.9%
CCCCC(CCCCl)C(=O)Nc1ccccc1 (configuration not stated)	-0.4	-12.2	4.0	5.4	-0.2	nt	nt
c1cnc(N2CCN(Cc3ccc4c(c3)OCO4)CC2)cn1	80.2*	?	89.9*	-23.0	43.8*	?	?
CCOC(=O)C1CCN(Cc2cnc(Oc3ccc(N)cc3)s2)CC1	76.2*	17.4	67.1*	-31.1	?	2.7%	?
COc1ccc(-c2[nH]ncc2CN2CCCN(C(=O)c3ccco3)CC2)cc1F	nt	-5.3	nt	-18.4	3.5	-2.1%	4.7%
OC(COCC1COc2ccccc2O1)CN1CCN(c2ccccn2)CC1 (configuration not stated)	77.4*	24.9	82.8*	-22.8	45.1*!	?	?
CCN(CC(=O)Nc1ccc(OC)cc1)C(=O)Cc1ccc(OC)c(S(=O)(=O)N2CCOCC2)c1	-0.8	-6.5	15.3	-8.4	-0.8	-7.2%	-0.6%
COc1cc(C(=O)OCc2ccc(C)cc2)cc(NC(=O)c2cccs2)c1OC	6.0	8.7	37.6*	19.7	-4.6	-6.0%	21.7%
CCCCC(=O)N(Cc1nc2sc(C)c(C)c2c(=O)[nH]1)C1CCCC1	0.5	-8.4	0.9	8.8	-4.4	nt	nt
Cc1cc(/C=C2/NC(=O)NC2=O)c(C)n1-c1ccc(N2CCOCC2)cc1	0.1	-1.9	-11.0	8.2	0.3	nt	nt
O=C(NCCN1CCN(c2ccccc2)CC1)C1CCN(S(=O)(=O)c2cccc3nsnc23)CC1	28.5	-1.4	55.5*	nt	?	?	22.0%
CC(C)N1CCc2c(sc(N)c2C#N)C1	2.0	-7.6	-12.4	-9.6	0.6	nt	nt
O=c1[nH]c2ccccc2n1CCCN1CCCCC1	0.2	-20.1	20.2	-21.0	0.6	nt	nt
O=c1oc2ccccc2c2c1nnn2CCO	-1.7	-3.8	0.8	8.0	-4.3	nt	nt
COc1ccc2[nH]c3c(=O)n(/N=C/[C@H]4C(C)C=C(C)CC4C)c(=O)[nH]c3c2c1 (some centres not stated)	40.8*	18.8	35.8*	-15.4	2.7	10.1%	3.7%
COCCNc1nc(NCc2ccccc2)c2cnn(C)c2n1	nt	-7.5	nt	nt	0.2	nt	nt
Cc1ccccc1NC(=O)c1ccccc1NC(=O)c1ccco1	0.1	-19.1	-9.1	5.0	-1.8	nt	nt
Cn1cc(C(=O)NC2CCCCCC2)c(=O)c2cc(S(=O)(=O)N3CCCC3)ccc21	3.0	-13.9	2.7	-0.9	-4.8	nt	nt
Cc1[nH][nH]c(=O)c1C=NCc1cccnc1	0.6	3.8	1.6	3.8	-1.7	nt	nt
CC(=O)Nc1ccc(NC(=O)CN2CCN(c3cccc(C(F)(F)F)c3)CC2)cc1	6.9	-38.6	2.1	-14.9	1.2	nt	nt
COc1cccc(OC(=O)N2CCOCC2)c1	0.1	-10.2	1.9	-9.6	-18.4	nt	nt
SMILES	D2 ag-1	D2 PAM-1	D2 antag	D2 PAM-2	D2 ag-2	D3 arrestin ag	D2 ag-3
O=C(Nc1ccc(F)cc1)C1CC2CCC1C2 (configuration not stated)	nt	-3.6	nt	nt	13.0	-10.3%	-5.8%
c1ccc(N2CCN(Cc3cn4ccccc4n3)CC2)cc1	69.5*	-16.3	36.6*	-18.4	2.0	-9.3%	7.2%
N=C(N)SCP(=O)(c1ccccc1)c1ccccc1	-0.2	-13.6	12.9	5.2	-10.0	nt	nt
Cc1ccc(NS(=O)(=O)c2cccc(C(=O)NC3CCN(Cc4ccccc4)CC3)c2)c(C)c1	nt	-3.2	nt	nt	-0.1	nt	nt
CCOC(=O)C1(CC2CC2)CCN(Cc2cnc(N(C)C)s2)CC1	74.9*	-3.2	67.8*	-32.7	2.2	-4.9%	9.5%
COc1cccc(C(=O)O[C@H]2[C@H](C)NS(=O)(=O)[C@H]3C[C@@H]4C=C[C@]23O4)c1	2.1	-3.0	9.4	-30.7	-3.8	-1.1%	-3.9%
OC(c1ccc(F)c(F)c1)c1nc(-c2cnc3ccccc3c2)cs1 (configuration not stated)	nt	-6.7	nt	nt	6.9	nt	nt
NC(=O)NC(=O)COC(=O)[C@H](Cc1ccccc1)NC(=O)c1cccs1	17.0	-19.3	10.1	4.2	-1.8	13.8%	-5.4%
O=C1NC(=S)SC1=Cc1cccs1	nt	-11.3	nt	nt	-6.5	nt	nt
O=C(O)c1ccc(/C=C2\SC(=S)N(Nc3ccccc3)C2=O)cc1	3.0	-2.7	6.2	7.3	-13.7	?	1.5%
O=C1OC(N2CCN(c3ccccn3)CC2)c2ccccc21 (configuration not stated)	55.2*	-5.7	33.8*	-22.8	8.6	2.8%	25.7%
CC(C)CC1=NC(C(F)(F)F)(C(F)(F)F)c2c(n(CC(C)C)c(=O)[nH]c2=O)N1	-0.7	-12.9	2.8	-4.8	-0.1	nt	nt
CCCNC(=O)C(Cc1ccc(Br)cc1)NC(=O)c1ccc(C#N)cc1 (configuration not stated)	-0.2	-0.6	19.4	-0.6	-1.5	-8.2%	-4.1%
CCCOc1ccc2c(CC)cc(=O)oc2c1C	-1.2	-20.1	-2.8	21.3	-1.9	nt	nt
CC1(C(=O)NCCC(F)(F)F)Cc2c(-c3cccc(C(N)=O)c3)ccnc2O1 (configuration not stated)	nt	-16.1	nt	nt	9.1	nt	nt
COC(C/C=C\[C@H](O)[C@H](C)OCc1ccccc1)OC	nt	2.4	nt	nt	2.6	nt	nt

Screens deposited in PubChem by National Center for Advancing Translational Sciences (NCATS).
